In PubChem BioAssay one finds composite z-score and z-score data, which are given here for 7 molecules.

Structures are written as SMILES. Several values for one entry are separate records, joined by “and”; a condition that tells them apart may be missing. Equal entries are not always repeated. Activity calls are given as the source filed them.

Assay [1] in a line: binders of probe aFSTL3 on microarray, primary screen, stem cell growth factor project, biochemical, small-molecule microarray, fluorescence 635/667 (AID 1064).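 Note: measures binding of the biotinylated anti-FSTL3 antibody to printed compounds.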 The following applies: higher = more signal.
Assay [2] is described as follows: binders from COS7 lysate, DM2A8 probe, primary screen, torsin A project, cell lysate, small-molecule microarray, fluorescence 635/667 (AID 1065). To be noted: higher = more signal, COS7 lysate expressing mutant human TOR1A.
The nature of assay [3]: binders of probe aFGF2 on microarray, primary screen, stem cell growth factor project, biochemical, small-molecule microarray, fluorescence 635/667 (AID 1067).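 Note: measures binding of biotinylated aFGF2 protein to printed compounds on slides; z-score merges feature fluorescence and signal-to-noise across triplicate slides.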 The following applies: higher = more signal.
Assay [4] in a line: binders of probe aFGF10 on microarray, primary screen, stem cell growth factor project, biochemical, small-molecule microarray, fluorescence 635/667 (AID 1071).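 Note: score merges 667 nm spot intensity and signal to noise from triplicate slides.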 To be noted: higher = more signal.
Assay [5] concerns the target Neurogenic locus notch homolog protein 2 (Homo sapiens) (UniProt Q04721). The assay is described as follows: Notch2 binders on small-molecule microarrays, primary screen, biochemical, small-molecule microarray, 635 nm fluorescence, stem cell growth factors (AID 1073). The following applies: Notch2 binding, higher = more signal.
Assay [6] deals with Pro-neuregulin-1, membrane-bound isoform (Homo sapiens) (UniProt Q02297). The assay is described as follows: NRG1 binders on small-molecule microarrays, primary screen, psychiatric disease protein project, biochemical, small-molecule microarray, fluorescence 635/667 (AID 1075).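 Note: score combines 667 nm spot fluorescence with signal to noise.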 The following applies: NRG1 binding, 635 nm fluorescence, higher = more signal.
Assay [7] deals with Neuregulin-1 EGF-like domain. The assay is described as follows: binders of neuregulin-1 EGF-like domain, primary screen, biochemical, small-molecule microarray, 635 nm fluorescence (AID 1081).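 Note: binding of the protein to compounds printed on small-molecule microarray slides.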 The following applies: small-molecule microarray binding, higher = more signal.
Assay [8] in a line: FRG1 promoter luciferase signal modulators, primary screen, FRG1 inhibition for FSHD, cell-based, C2C12 myotubes, firefly/Renilla luciferase, luminescence (AID 1084). To be noted: higher = more signal, called active from +8 up or from −8 down.
A short description of assay [9]: binders of probe aFST on microarray, primary screen, stem cell growth factor project, biochemical, small-molecule microarray, fluorescence 635/667 (AID 1086).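 Note: score merges 667 nm fluorescence with signal-to-noise of each printed compound spot.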 To be noted: higher = more signal.
Assay [10] can be described thus: binders of probe aHhip on microarray, primary screen, stem cell growth factor project, biochemical, small-molecule microarray, fluorescence 635/667 (AID 1087).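 Note: score merges spot fluorescence at 667nm with spot signal to noise ratio.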 To be noted: higher = more signal.
In assay [11] the test system is PRMT1 (protein arginine N-methyltransferase 1). As to the kind of experiment: PRMT1 binders on small-molecule microarrays, primary screen, biochemical, small-molecule microarray, 635 nm fluorescence (AID 1088).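 Note: binding of Prmt1 protein to compounds spotted on small-molecule microarray slides.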 To be noted: small-molecule microarray binding, higher = more signal.
A short description of assay [12]: yeast growth modulation, basal conditions, primary screen, YJM789 clinical isolate, OD600, 24 h (AID 1089).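 Note: growth of clinical yeast isolate S. cerevisiae YJM 789 seeded 1000 cells per well; test concentration not given here.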 To be noted: S. cerevisiae YJM789 growth, higher = more signal, called active from +8 up or from −8 down.
Assay [13] in a line: fission yeast growth modulation, primary screen, strain 972, OD600, 24 h, no modulator (AID 1090).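 Note: basal condition with compound alone and no growth modifier present; test concentration not given here.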 To be noted: S. pombe 972 growth, higher = more signal, called active from +8 up or from −8 down.
The nature of assay [14]: S. cerevisiae growth modulation with rapamycin, primary screen, strain BY4716, OD600, 96 h (AID 1091). Note: test concentration not given here. To be noted: higher = more signal, called active from +8 up or from −8 down.
The target in assay [15] is Torsin-1A-interacting protein 2 (Homo sapiens) (UniProt Q8NFQ8). The assay is described as follows: LULL1 binders on small-molecule microarray, primary screen, cell lysate, human LULL1 lysate, 635/667 nm fluorescence (AID 1092).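 Note: score merges per-feature 667 nm fluorescence with signal-to-noise.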 The following applies: hLULL1 lysate binding, 635 nm fluorescence, higher = more signal.
Assay [16] is described as follows: E. coli growth modulation, two-sided OD650, primary screen, E. coli filamentation project, strain DRC41, 24 h (AID 1093).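 Note: MC1000 strain lacking acrAB efflux and sulA so SOS filamentation is blocked; test concentration not given here.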 To be noted: OD650, 24 h, higher = more signal, called active from +8 up or from −8 down.
Assay [17] can be described thus: small-molecule microarray binders of probe aLefty2, primary screen, biochemical, biotinylated probe, 635/667 nm fluorescence (AID 1094).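 Note: score merges spot fluorescence near 667 nm with spot signal-to-noise ratio.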 To be noted: higher = more signal.
For assay [18], the system named is Noggin (protein binding on small-molecule microarray). The assay is described as follows: Noggin binders on small-molecule microarray, primary screen, biochemical, 635/667 nm fluorescence (AID 1095).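 Note: score merges 667 nm feature fluorescence with signal to noise over triplicate slides.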 To be noted: 635 nm fluorescence, higher = more signal.
Assay [19] has as its target Neurogenic locus notch homolog protein 3 (Homo sapiens) (UniProt Q9UM47). The assay is described as follows: NOTCH3 binders on small-molecule microarray, primary screen, biochemical, 635/667 nm fluorescence (AID 1096). To be noted: NOTCH3 binding, 635 nm fluorescence, higher = more signal.
The nature of assay [20]: small-molecule microarray binders of probe aEGFR, primary screen, biochemical, biotinylated probe, 635/667 nm fluorescence (AID 1097).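 Note: probe is a biotinylated anti-EGFR antibody binding compounds printed on slides; score combines fluorescence near 667 nm and signal to noise of each spot.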 The following applies: higher = more signal.

Sequence of Neurogenic locus notch homolog protein 3 (Homo sapiens) (Q9UM47 whole entry, looked up): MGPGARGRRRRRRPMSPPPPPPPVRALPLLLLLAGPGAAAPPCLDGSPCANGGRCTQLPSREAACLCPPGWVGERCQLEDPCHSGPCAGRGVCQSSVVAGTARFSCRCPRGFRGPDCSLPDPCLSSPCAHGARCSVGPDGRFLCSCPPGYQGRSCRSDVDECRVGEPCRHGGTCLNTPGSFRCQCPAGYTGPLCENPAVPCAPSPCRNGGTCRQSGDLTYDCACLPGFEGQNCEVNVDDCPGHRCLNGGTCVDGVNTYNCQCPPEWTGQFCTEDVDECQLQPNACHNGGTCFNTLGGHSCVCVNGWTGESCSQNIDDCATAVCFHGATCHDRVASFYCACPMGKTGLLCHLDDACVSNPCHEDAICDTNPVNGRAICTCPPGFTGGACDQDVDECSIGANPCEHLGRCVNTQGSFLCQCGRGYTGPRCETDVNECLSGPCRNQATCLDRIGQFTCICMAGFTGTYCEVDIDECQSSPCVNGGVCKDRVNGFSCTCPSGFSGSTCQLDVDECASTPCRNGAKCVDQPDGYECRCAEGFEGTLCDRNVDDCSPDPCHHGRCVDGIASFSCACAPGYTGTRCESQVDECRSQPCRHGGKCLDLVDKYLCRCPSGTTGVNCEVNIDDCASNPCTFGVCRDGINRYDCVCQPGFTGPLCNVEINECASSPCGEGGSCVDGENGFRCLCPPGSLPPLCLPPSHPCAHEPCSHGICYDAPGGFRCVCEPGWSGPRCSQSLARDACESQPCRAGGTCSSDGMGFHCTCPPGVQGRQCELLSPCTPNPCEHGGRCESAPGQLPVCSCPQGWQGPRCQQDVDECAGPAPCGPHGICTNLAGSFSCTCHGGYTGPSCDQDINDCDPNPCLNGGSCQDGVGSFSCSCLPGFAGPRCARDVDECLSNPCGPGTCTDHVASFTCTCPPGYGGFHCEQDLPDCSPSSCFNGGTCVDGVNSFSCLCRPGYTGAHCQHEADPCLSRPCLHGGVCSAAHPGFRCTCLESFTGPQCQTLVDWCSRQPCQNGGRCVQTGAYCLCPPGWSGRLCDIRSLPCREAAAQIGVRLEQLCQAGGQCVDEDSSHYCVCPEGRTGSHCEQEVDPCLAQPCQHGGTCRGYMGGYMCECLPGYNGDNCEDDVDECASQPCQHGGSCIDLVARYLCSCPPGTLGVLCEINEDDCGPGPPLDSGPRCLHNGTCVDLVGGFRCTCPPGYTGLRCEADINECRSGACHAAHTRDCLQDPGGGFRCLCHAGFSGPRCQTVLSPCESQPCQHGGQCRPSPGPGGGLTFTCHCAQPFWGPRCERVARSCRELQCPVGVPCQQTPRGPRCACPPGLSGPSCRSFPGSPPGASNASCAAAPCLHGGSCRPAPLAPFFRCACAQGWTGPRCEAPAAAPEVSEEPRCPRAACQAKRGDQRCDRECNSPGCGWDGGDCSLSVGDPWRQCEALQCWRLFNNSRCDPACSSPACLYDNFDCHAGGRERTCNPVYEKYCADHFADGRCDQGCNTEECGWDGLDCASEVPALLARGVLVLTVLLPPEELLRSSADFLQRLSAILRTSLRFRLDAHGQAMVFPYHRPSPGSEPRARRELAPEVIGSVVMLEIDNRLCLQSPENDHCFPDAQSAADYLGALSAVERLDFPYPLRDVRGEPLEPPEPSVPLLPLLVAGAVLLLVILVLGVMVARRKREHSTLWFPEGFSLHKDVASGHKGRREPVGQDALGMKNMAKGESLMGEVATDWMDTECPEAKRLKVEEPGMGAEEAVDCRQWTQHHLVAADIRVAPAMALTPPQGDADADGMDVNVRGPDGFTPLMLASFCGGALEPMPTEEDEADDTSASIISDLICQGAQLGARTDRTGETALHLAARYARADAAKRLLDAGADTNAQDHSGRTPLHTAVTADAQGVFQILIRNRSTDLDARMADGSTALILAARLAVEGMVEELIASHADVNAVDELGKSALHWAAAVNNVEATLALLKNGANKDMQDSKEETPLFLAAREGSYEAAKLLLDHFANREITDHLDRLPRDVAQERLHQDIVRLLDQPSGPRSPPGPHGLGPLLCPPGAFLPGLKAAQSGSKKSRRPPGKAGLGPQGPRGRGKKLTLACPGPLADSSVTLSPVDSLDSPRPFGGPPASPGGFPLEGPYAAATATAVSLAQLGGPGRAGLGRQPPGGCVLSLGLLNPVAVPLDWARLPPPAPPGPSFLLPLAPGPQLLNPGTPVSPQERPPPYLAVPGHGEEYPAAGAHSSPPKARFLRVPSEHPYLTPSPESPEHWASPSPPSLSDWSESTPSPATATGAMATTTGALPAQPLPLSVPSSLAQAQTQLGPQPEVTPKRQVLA
Sequence of Pro-neuregulin-1, membrane-bound isoform (Homo sapiens) (Q02297 whole entry, looked up, the tested form may be a part, canonical isoform): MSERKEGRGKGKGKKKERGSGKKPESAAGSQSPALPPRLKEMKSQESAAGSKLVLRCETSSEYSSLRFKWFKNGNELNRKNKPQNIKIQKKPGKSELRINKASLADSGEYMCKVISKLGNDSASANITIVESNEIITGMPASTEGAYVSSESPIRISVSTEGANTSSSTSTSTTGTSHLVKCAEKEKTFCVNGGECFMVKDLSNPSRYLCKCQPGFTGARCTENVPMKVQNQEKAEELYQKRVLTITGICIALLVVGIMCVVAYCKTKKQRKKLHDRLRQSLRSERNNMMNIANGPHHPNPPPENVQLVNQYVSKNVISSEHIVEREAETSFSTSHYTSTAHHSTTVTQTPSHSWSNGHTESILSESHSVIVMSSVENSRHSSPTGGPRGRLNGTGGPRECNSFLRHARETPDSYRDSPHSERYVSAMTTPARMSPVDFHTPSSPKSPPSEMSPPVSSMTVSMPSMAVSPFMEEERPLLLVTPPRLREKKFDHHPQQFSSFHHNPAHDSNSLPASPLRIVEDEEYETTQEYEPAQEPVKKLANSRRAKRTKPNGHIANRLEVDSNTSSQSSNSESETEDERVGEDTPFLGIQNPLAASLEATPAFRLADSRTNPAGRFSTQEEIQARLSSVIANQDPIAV
Sequence of Torsin-1A-interacting protein 2 (Homo sapiens) (Q8NFQ8 whole entry, looked up): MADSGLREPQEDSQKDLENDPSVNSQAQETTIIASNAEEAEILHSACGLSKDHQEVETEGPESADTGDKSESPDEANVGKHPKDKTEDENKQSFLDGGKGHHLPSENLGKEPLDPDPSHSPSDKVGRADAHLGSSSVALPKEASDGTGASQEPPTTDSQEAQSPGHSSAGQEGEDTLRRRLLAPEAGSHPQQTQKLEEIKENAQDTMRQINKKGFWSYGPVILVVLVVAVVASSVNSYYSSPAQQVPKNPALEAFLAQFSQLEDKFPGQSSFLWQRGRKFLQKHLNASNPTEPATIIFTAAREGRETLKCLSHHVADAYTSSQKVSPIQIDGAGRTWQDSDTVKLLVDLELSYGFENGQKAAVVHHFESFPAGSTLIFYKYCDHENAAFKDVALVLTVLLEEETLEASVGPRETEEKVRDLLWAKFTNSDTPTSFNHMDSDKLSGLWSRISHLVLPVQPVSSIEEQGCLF

Consider `CC(C)[Si]1(C(C)C)OCc2cc(C3CC3)nc(CCc3ccccc3)c21`, for which the composite z-score in assay [1] was -0.141 and -0.208; in assay [2], -0.305 and 0.114; in assay [3], -0.0412 and -0.16; in assay [4], -0.124 and 0.172; in assay [5], 0.0069 and 0.589; in assay [6], -0.352 and -0.0692. Moreover, the composite z-score in assay [7] is -1.21 and -0.253; in assay [9], 0.0391 and 0.169; in assay [10], -0.0237 and -0.118; in assay [11], -0.834 and 0.139; in assay [15], -0.597 and 0.259; in assay [17], -0.22 and -0.0956. Moreover, the composite z-score is -0.27 and 0.258 in assay [18]; -0.149 and 0.351 in assay [19]; -0.109 and -0.0147 in assay [20]. Further, the z-score is -0.218 (inactive) and 0.53 (inactive) in assay [8]; 0.289 (inactive) and 0.35 (inactive) in assay [12]; -1.32 (inactive) and 0.134 (inactive) in [13]; 0.725 (inactive) and 0.474 (inactive) in assay [14]; -0.102 (inactive) and -1.01 (inactive) in assay [16].
With `Cc1ccc(S(=O)(=O)N[C@H]2COC(=O)[C@@H](C)COC(=O)[C@H](C)NC(=O)CC=C[C@H]2C)cc1`, the composite z-score in assay [1] was -0.574; in assay [2], 1.03; in assay [3] it was -0.116; in assay [4], 0.604; in [5], 0.192; in assay [6], -0.476. The composite z-score in [7] was -0.132; in assay [9], -0.154; in assay [10], -0.0618; in [11] it was 0.277; in assay [15], -0.487; in assay [17], -0.121. In addition, the composite z-score was 1.17 in assay [18], 0.646 in [19] and -0.0862 in assay [20]. The z-score in [8] was 0.691 (inactive); in assay [12] it was -0.0016 (inactive); in assay [13] it was -0.838 (inactive); in [14], -0.351 (inactive); in assay [16], 0.147 (inactive).
As to `Cc1ccc(S(=O)(=O)N[C@@H]2COC(=O)CC=C[C@@H](C)[C@@H]3C=C[C@H](O)[C@@H](COC(=O)CC=C[C@H]2C)O3)cc1`, the composite z-score in assay [1] was -0.534 and -0.776; in assay [2], 1.1 and 0.792; in assay [3] it was -0.131 and -0.175; in assay [4], 0.0127 and 0.11; in assay [5], -0.557 and 0.111; in assay [6], -0.22 and -0.195. Also, the composite z-score in [7] was 0.0077 and 0.324; in [9], 0.101 and 0.0406; in assay [10], 0.0243 and -0.26; in [11], 0.438 and 0.385; in assay [15], -0.0372 and -0.0592; in assay [17], -0.185 and -0.162. Further, the composite z-score was 0.902 and 0.305 in [18]; -0.0571 and 0.584 in assay [19]; -0.072 and -0.112 in [20]. Besides, the z-score in assay [8] was 0.132 (inactive) and 0.646 (inactive); in [12] it was -0.147 (inactive) and -0.184 (inactive); in assay [13], -0.349 (inactive) and -0.549 (inactive); in assay [14], -0.564 (inactive) and -0.784 (inactive); in assay [16], 0.651 (inactive) and -0.667 (inactive).
For the molecule `COC(=O)C1=C(C)N(Cc2ccccc2)C2=C3C(=O)N(C)C(=O)[C@@H]3[C@@](O)(C(=O)OC)C(=O)N2[C@@H]1c1ccccc1`, the composite z-score in assay [1] is -0.0472 and -0.448; in [2], 0.131 and 0.375; in [3], -0.0301 and -0.0158; in assay [4], 0.721 and 0.128; in [5] it was 0.356 and 0.415; in assay [6], -0.239 and -0.0154. Further, the composite z-score in [7] is -0.322 and -0.0698; in [9], 0.224 and -0.114; in assay [10] it was 0.251 and -0.0645; in assay [11], 0.471 and 0.0202; in [15], 0.0055 and 0.222; in [17] it was 0.0494 and -0.184. Besides, the composite z-score in assay [18] was 0.34 and 0.538; in assay [19], 0.182 and 0.361; in assay [20], -0.138 and 0.131. The z-score was 0.121 (inactive) and -0.811 (inactive) in assay [8]; 0.0264 (inactive) and -1.64 (inactive) in [12]; -0.774 (inactive) and -1.87 (inactive) in assay [13]; -0.807 (inactive) and -0.913 (inactive) in assay [14]; 0.858 (inactive) and -0.0481 (inactive) in [16].
For `C[C@@H]1CC[C@@H](C(=O)O)N[C@H]1c1ccc(-c2ccco2)cc1`, the composite z-score was -0.462 in [1]; 0.712 in assay [2]; -0.0502 in assay [3]; 0.422 in [4]; 0.571 in [5]; 0.486 in assay [6]. In addition, the composite z-score in assay [7] is 0.811; in [9], 0.583; in assay [10], -0.0173; in assay [11], 1.06; in assay [15] it was 0.534; in [17] it was 0.0331. Besides, the composite z-score in [18] was 1.26; in [19], 0.945; in assay [20], -0.115. Further, the z-score in assay [8] was 0.0786 (inactive); in assay [12] it was 0.804 (inactive); in assay [13] it was -0.383 (inactive); in assay [14], -0.476 (inactive); in assay [16], -0.0778 (inactive).
With `C=CCN(C(=O)C1N(CCCCCCO)C(=O)C2C(C(=O)O)C3C=CC21O3)C(C)(C)C` (stereo not given), the composite z-score in [1] is 0.619 and 0.997; in assay [2], -1.01 and -1.12; in assay [3], -0.159 and -0.313; in assay [4], -1.58 and -1.55; in assay [5], -1.01 and -1.71; in [6], 1.07 and -0.354. The composite z-score in assay [7] was -0.192 and 0.886; in [9], -0.492 and -1.5; in assay [10], -0.169 and 0.0373; in [11] it was -0.334 and -0.47; in assay [15], -0.773 and 2.17; in [17], -0.231 and -0.0217. In addition, the composite z-score was -2.53 and -1.64 in assay [18]; -0.763 and -1.42 in assay [19]; -0.253 and -0.375 in assay [20]. Moreover, the z-score is 3.01 (inactive) and 0.174 (inactive) in assay [8]; -0.686 (inactive) and -0.559 (inactive) in assay [12]; -1.43 (inactive) and -0.867 (inactive) in [13]; -0.235 (inactive) and -0.724 (inactive) in [14]; 0.137 (inactive) and -0.31 (inactive) in [16].
Consider `C=CCN(C(=O)C1N(c2ccc(CCO)cc2)C(=O)C2C(C(=O)O)C3C=CC21O3)c1ccc(OC)cc1` (stereo not given), for which the composite z-score in [1] is 0.0619 and 0.336; in assay [2] it was -0.767 and -0.885; in assay [3], -0.226 and -0.276; in [4] it was -0.19 and -1.02; in [5], -0.903 and -1.23; in assay [6], -0.0224 and -1.32. In addition, the composite z-score in [7] was 0.939 and -0.115; in [9], -0.477 and -1.4; in assay [10], -0.132 and -0.236; in assay [11], -0.133 and -0.497; in assay [15], 0.0657 and -1.42; in [17] it was -0.0641 and 0.0524. Besides, the composite z-score in assay [18] was -1.24 and -0.818; in [19] it was 0.0568 and -1.8; in assay [20] it was -0.302 and -0.367. Besides, the z-score was 4.82 (inactive) and -0.639 (inactive) in assay [8]; 0.156 (inactive) and -0.236 (inactive) in assay [12]; 0.332 (inactive) and -0.577 (inactive) in assay [13]; 0.131 (inactive) and -1.62 (inactive) in assay [14]; 0.683 (inactive) and 2.67 (inactive) in assay [16].
